From PubChem BioAssay
Shown is part of a subset that was picked to be rich in hits.
IDE exosite FP: exo-site inhibitors of human IDE, primary screen, biochemical, fluorescence anisotropy, probe displacement; 17,000 tested, 6.3% active; z-score at 20 µM; AID 1259349, 2017; purified IDE, FL-6b probe fluorescence polarization; active compounds read low;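 active = z-score of -3 or lower, meaning strong loss of probe binding signal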;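 also: His-tagged human IDE residues 42-1019 made in E. coli with 30 nM FL-6b probe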
Each line names hits and unclear results; the compound was inactive in the other large screens.

FC(F)(F)c1cccc(CN2[C@@H]3CNC[C@H]2C3c2ccc(-c3ccncc3)cc2)c1 (some centres not stated)	none
Cc1ccc(-c2ccc([C@@H]3[C@H]4CN(C(=O)c5ccncc5)CC(=O)N4[C@H]3CO)cc2)cc1	IDE exosite FP -4.4
O=C(Cc1ccccc1)N1CC(=O)N2[C@H](CO)[C@@H](c3ccc(-c4cccc(F)c4)cc3)[C@H]2C1	none
Cc1ccccc1-c1ccc([C@@H]2[C@@H](CO)N3CCCCN(S(C)(=O)=O)C[C@H]23)cc1	none
C[C@H](CO)N1C[C@H](C)[C@@H](CN(C)C(=O)[C@@H](Cc2ccccc2)N(C)C)OCc2ccccc2-c2c(n(C)c3ccccc23)C1=O	none
CCCNC(=O)N(C)C[C@H]1Oc2cc(C#C[C@@H](C)O)ccc2S(=O)(=O)N([C@H](C)CO)C[C@@H]1C	none
O=C(c1ccncc1)N1CC(=O)N2[C@H](C1)[C@H](c1ccc(-c3ccccc3)cc1)[C@@H]2CO	none
CC(=O)N(C)C[C@@H]1[C@@H](c2ccc(C#Cc3ccccn3)cc2)[C@@H](CO)N1C(C)=O	none
CCS(=O)(=O)N1CC(=O)N2[C@H](CO)[C@@H](c3ccc(-c4ccccc4)cc3)[C@@H]2C1	IDE exosite FP -5.4
COc1cccc(NC(=O)C[C@H]2CC[C@H]3[C@@H](COc4ccc(NC(=O)C5CC5)cc4C(=O)N3C)O2)c1	none
COc1ccccc1CNC(=O)C[C@H]1C[C@H]2c3cc(NC(=O)C4CCC4)ccc3O[C@H]2[C@H](CO)O1	none
C[C@@H]1CN([C@H](C)CO)C(=O)c2ccccc2-c2ccccc2CO[C@H]1CN(C)C(=O)Nc1ccc(-c2ccccc2)cc1	none
CCCC#Cc1ccc([C@@H]2[C@@H](CO)N3CCCCN(S(=O)(=O)c4ccccc4F)C[C@H]23)cc1	none
Cc1cccc(-c2ccc([C@@H]3[C@@H](CO)N4CCCCN(C(=O)NC(C)C)C[C@H]34)cc2)c1	IDE exosite FP -7.25
CO[C@H]1CC[C@@H]2CCOc3ccc(C#N)cc3C(=O)N(C)C[C@@H](c3ccccc3)CC(=O)N(C)C[C@@H]1O2	none
Cc1cccc(-c2ccc([C@@H]3[C@H](CO)N4CCCCN(S(=O)(=O)c5ccccc5F)C[C@@H]34)cc2)c1	IDE exosite FP -22.1
Cc1noc(C)c1NC(=O)Nc1ccc2c(c1)C(=O)N([C@@H](C)CO)C[C@@H](C)[C@@H](CN(C)Cc1ccc3c(c1)OCO3)OCCCC[C@@H](C)O2	none
C/C=C/c1ccc([C@@H]2[C@H](CO)N[C@H]2CNC(=O)c2ccccc2F)cc1	none
CO[C@@H](CN(C)Cc1cc(F)ccc1F)[C@H](C)CN(C(=O)Nc1ccc(C(F)(F)F)cc1)[C@@H](C)CO	none
Cc1ccccc1-c1ccc([C@H]2[C@H](CO)N3CCCCN(C(=O)CN4CCOCC4)C[C@@H]23)cc1	IDE exosite FP -3.7
O=C(NC[C@H]1N[C@H](CO)[C@@H]1c1ccccc1)c1ccccc1F	none
CN(C)C(=O)C[C@@H]1C=C[C@@H](NC(=O)c2ccc(F)cc2)[C@@H](CO)O1	none
O=C(NC1CCCC1)N1CC(=O)N2[C@H](CO)[C@H](c3ccc(C4=CCCCC4)cc3)[C@@H]2C1	none
O=C(NC[C@@H]1N[C@@H](CO)[C@@H]1c1ccccc1)C1CC1	none
CC(C)NC(=O)N1CCCCN2[C@H](C1)[C@H](c1ccc(C#Cc3ccccc3F)cc1)[C@@H]2CO	IDE exosite FP -9.6
COc1ccc2c3c([nH]c2c1)[C@@H](CO)N(Cc1ccncc1)CC31CCN(CC2CCOCC2)CC1	none
CCCC#Cc1ccc([C@H]2[C@@H](CO)N3CCCCN(Cc4ccncc4)C[C@@H]23)cc1	none
COCC(=O)N1CCCCN2[C@H](C1)[C@H](c1ccc(C#Cc3ccc(OC)cc3)cc1)[C@@H]2CO	none
OC[C@@H]1[C@@H](c2ccc(C#Cc3ccccc3)cc2)[C@@H]2CN(CC3CCOCC3)CCCCN12	none
Cc1ccccc1-c1ccc([C@@H]2[C@H]3CN(S(C)(=O)=O)CC(=O)N3[C@H]2CO)cc1	IDE exosite FP -5.1
CC(=O)N(C)C[C@@H]1[C@H](c2ccc(-c3cccc(C#N)c3)cc2)[C@H](CO)N1C(C)=O	none
O=S(=O)(c1ccc(-c2ccccc2)cc1)N1C[C@@H]2N[C@H](C1)C2c1ccc(-c2ccncc2)cc1 (some centres not stated)	none
O=C(c1ccc2c(c1)OCO2)N1CC(=O)N2[C@H](CO)[C@H](c3ccc(C#Cc4ccccc4)cc3)[C@H]2C1	none
O=C(NCCN1CCCC1)c1cc2c(c(-c3cccc(C4=CCCC4)c3)n1)[C@@H](CCO)N(CC1CC1)C2	none
C/C=C/c1ccc([C@@H]2[C@@H](CNC(=O)CC)N(C(=O)COC)[C@H]2CO)cc1	none
CN1c2ccc(-c3cccc(C#N)c3)cc2[C@@H]2[C@@H](CCN2C(=O)CN2CCOCC2)[C@H]1CO	none
O=C(Nc1ccc(F)cc1)N1CC(=O)N2[C@H](C1)[C@@H](c1ccc(-c3ccc(F)cc3)cc1)[C@@H]2CO	none
Cc1ccccc1-c1ccc([C@@H]2[C@H](CO)N3CCCCN(CC4CCOCC4)C[C@@H]23)cc1	IDE exosite FP -5.5
OC[C@H]1[C@@H](c2ccc(/C=C/c3ccccc3)cc2)[C@H]2CN(Cc3ccncc3)CCCCN21	IDE exosite FP -5.74
